# Reference: PubChem BioAssay AID1259415 (National Center for Advancing Translational Sciences (NCATS), 2018)
# Out of some 410,000 compounds screened, about 18,000 (4.4%) were called active. Roughly 7% stayed inconclusive and do not appear here. Only a selection was taken, and actives are over-represented in it overall. Values without a mark were called inactive. Cut-off read from the data, not from the text of the source: active = activity change below about -60%; inconclusive = no clear call, values can overlap the other calls; inactive = above about -39%.
# Assay: qHTS Assay for inhibitors of the human cytomegalovirus (HCMV)
# Details: HFF cells, HCMV-luciferase reporter, 72 h; at 57.5 µM; stronger effect = lower value
# Summary of the method: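 HFF cells seeded 16 h at 37C, treated with compounds, infected with luciferase-reporter HCMV at MOI 1 PFU/cell; luciferase read at 72 h post infection, normalized to buffer-only and Salinomycin controls.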
# % is set by controls: 0 for no effect and ±100 for the full control effect.
row,Structure (SMILES),"activity change, negative = inhibition"
1,Cc1ccc2c(c1)N(C(=O)CCC(=O)NCc1ccccc1F)CC(C)O2 (stereo not given),8.23%
2,CCOc1ccc(/C=C(\C#N)c2nc3ccccc3c(=O)[nH]2)cc1OC,18%
3,COc1ccc(OC)c(C2C3=C(N=c4s/c(=C\c5cccc(O)c5)c(=O)n42)c2ccccc2CC3)c1 (stereo not given),-92.5% (active)
4,CCOc1ccc(S(=O)(=O)NCCC(=O)N2CCCCCCC2)cc1,-33.2%
5,CC1(C)N=C(SCc2ccccc2Cl)c2ccccc2N1,5.15%
6,COc1ccccc1N1CCN(C(=O)c2ccc(NC3=NC4CS(=O)(=O)CC4S3)cc2)CC1 (stereo not given),-1.18%
7,CCOC(=O)C1CCN(C(=O)Nc2cccc(OC)c2)CC1,5.16%
8,CCN(CC)S(=O)(=O)c1ccc(C(=O)N=c2sc3cccc(OC)c3n2C)cc1,-2.8%
9,CCOC(=O)Nc1ccc2c(c1)N(C(=O)CCN1CCN(CCO)CC1)c1ccccc1CC2,-20.5%
10,CCSc1nnc2c(n1)OC(c1ccc(OCC(=O)O)cc1)Nc1ccccc1-2 (stereo not given),33.3%
11,CCC(C)c1ccccc1NC(=O)CN(C)CC(=O)Nc1ccccc1SC (stereo not given),-37.9%
12,COc1ccc(Cn2c(=O)c3oc4ccccc4c3n(CC(=O)Nc3ccc(F)cc3F)c2=O)cc1,6.84%
13,Cc1ccc(Cl)cc1NC(=O)CSc1nccn1C,-11.3%
14,O=C(NNC(=O)c1ccccc1[N+](=O)[O-])Nc1ccccc1C(F)(F)F,-0.175%
15,Brc1ccc2c(c1)NC(c1cccnc1)=NC(c1ccccc1)=N2,21.9%
16,CCCCNC(=O)c1nc(C2CCN(S(=O)(=O)c3ccc(F)c(F)c3)CC2)oc1-c1cccc(C(F)(F)F)c1,6.36%
17,CC(=O)c1cc(CN2CCC(C(=O)Nc3cccc(-c4cscn4)c3)CC2)cs1,-30.7%
18,O=C(CNC(=O)c1n[nH]c2ccccc12)Nc1cc(Cl)ccc1Cl,12.1%
19,CN(Cc1ccccc1)C(=O)CCS(=O)(=O)c1cc(Br)cc2c1N(C(=O)C1CC1)CC2,-14.4%
20,COc1cc(OC)c(C2C=C(C(=O)O)Nc3ncnn32)cc1OC (stereo not given),6.4%
21,O=C1C(C=NCC2CCCO2)=C(O)c2ccccc21 (stereo not given),69.7%
22,Cc1ccc(-c2noc(CCC(=O)Nc3ccccc3N3CCN(C)CC3)n2)cc1,-68.8% (active)
23,COc1ccc(CCNC(=O)C(=O)NCC(c2ccco2)S(=O)(=O)c2cccs2)cc1OC (stereo not given),0.563%

row,Structure (SMILES),"activity change, negative = inhibition"
1,COC(=O)[C@@H]1[C@@H](CO)[C@@H]2Cn3c(cccc3=O)[C@H]1N2CC1CCCC1,13.6%
2,COC(=O)CCCCCN1C(=O)NC(c2ccc(-c3ccccc3)cc2)C(C(=O)OCc2ccccc2)=C1C (stereo not given),19.6%
3,COC(=O)c1ccccc1NC(=O)Cn1c(=O)n(-c2cccc(C(F)(F)F)c2)c(=O)c2c(C)c(C)sc21,-21.9%
4,Cc1cc(NC(=O)CSc2ncc(C(=O)Nc3ccc(Cl)cc3)c(=O)n2C)no1,7.76%
5,CCOC(=O)c1cccn1C1C(=O)N(Cc2ccc(OC)cc2)c2c(F)cccc21 (stereo not given),-32%
6,COc1ccc(-c2nc3c4ccccc4n(CC(=O)Nc4ccc(C(C)=O)cc4)c(=O)n3n2)cc1,29.2%
7,CCN(CC)c1ccc(/C=N/Nc2nc(C)cc(C)n2)c(O)c1,-102% (active)
8,CCOC(=O)N1CCN(C(=O)CSc2nc(C)nc3c2c(=O)n(C)c(=O)n3C)CC1,-22.5%
9,CCOC(=O)c1c(C)[nH]c(C)c1S(=O)(=O)N1CCC(C(=O)Nc2ccc(C)c(Cl)c2)CC1,1.11%
10,Cc1cccc(NC(=O)Cn2c(C(F)(F)F)nc3ccccc32)c1C,-9.72%
11,O=C(NNc1ccccc1Cl)C(O)(c1cccc(C(F)(F)F)c1)c1cccc(C(F)(F)F)c1,-100% (active)
12,O=C(N/N=C/c1c(O)n(C2CC2)c(=S)[nH]c1=O)c1ccccc1,-8.42%
13,O=C(Nc1cc(C(F)(F)F)ccc1Cl)c1ccc2c(c1)CCN2S(=O)(=O)c1ccccc1,-29.1%
14,Cc1ccc(-c2csc(NC(=O)C3=COCCO3)n2)cc1C,-61.5% (active)
15,COc1ccc(-c2cc(-c3ccccc3)nc3c2COc2ccc(Cl)cc2-3)cc1,9.57%
16,CC1(C)CC(N2CCN(C(c3ccccc3)c3ccccc3)CC2)=CC(=[N+]2CCCCC2)C1,-98.5% (active)
17,CC(C)c1ccc(NS(=O)(=O)c2ccc3[nH]cc(C(=O)NC4CCCC4)c(=O)c3c2)cc1,9.04%
18,Cc1nn(-c2ccc([N+](=O)[O-])cc2)c(N)c1-c1ccccc1,-65.4% (active)
19,COc1ccc(-c2nc3ccc(C(=O)NCc4ccc(C)cc4)cc3nc2-c2ccc(OC)cc2)cc1,13.2%
20,CC1=C(C)CC(C(=O)NNC(=O)c2ccccc2O)C(C(=O)O)C1 (stereo not given),-89.9% (active)
21,O=C(C1CCCN(S(=O)(=O)c2cccc3nonc23)C1)N1CCN(c2ccccc2F)CC1 (stereo not given),6.66%
22,Cc1oc2ccc(O)c(CN3CCC(C)CC3)c2c1C(=O)Nc1ccccc1,-68.4% (active)
23,COC(=O)[C@@]1(Sc2ccc(OC)cc2)CC(=O)N(c2ccc(OC)cc2C)[C@@H]1c1ccc(OC(C)C)c(OC)c1,10.7%

row,Structure (SMILES),"activity change, negative = inhibition"
1,CCOC(=O)N1CCc2c(sc(NCc3cccc(F)c3)c2C(=O)Nc2ccccc2OCC)C1,30.2%
2,Cc1cc([N+](=O)[O-])ccc1NC1CCCC1,-71.6% (active)
3,CCOc1cc(C(=O)Nc2nnc3n2CCS3)cc(OCC)c1OCC,-4.78%
4,O=C(COc1cccnc1[N+](=O)[O-])Nc1ccc(Cl)cc1F,9.57%
5,O=C(Cc1ccc(Cl)cc1)Nc1ccc2nn(-c3ccc(Cl)cc3)nc2c1,21.1%
6,Cc1ccc2nc(-c3ccc(Br)cc3)cn2c1,-89.7% (active)
7,COc1ccc(NC(=O)CSc2nccn2Cc2ccc3c(c2)OCO3)cc1,2.57%
8,Cc1c2cnn(-c3ccccc3)c(=O)c2c(C)n1C(C)C(=O)Nc1ccc(Br)cc1F (stereo not given),-30.3%
9,COc1ccc(NC(=O)C2(C)Cc3c(-c4cccc(NC(C)=O)c4)ccnc3O2)cc1 (stereo not given),-77.2% (active)
10,Cc1ccccc1CSc1nc(-c2ccccc2)nc2c1Cc1c(CO)cnc(C)c1O2,8.94%
11,Cc1c(CC(=O)NCC(=O)NCC(=O)O)c(=O)oc2cc3oc4c(c3cc12)CCCC4,-60.9% (active)
12,O=S(=O)(Nc1ccc2nc(-c3ccco3)[nH]c2c1)c1ccccc1,16.8%
13,O=C1/C(=C/c2cccs2)CCC1C1CCCC1 (stereo not given),-34.7%
14,O=C(NCCN1C(=O)S/C(=C\c2cccnc2)C1=O)c1ccc(S(=O)(=O)N2CCCC2)cc1,3.64%
15,CCN(CC)c1ccc(/C=N/NC(=O)CNC(=O)c2cccs2)cc1,-20%
16,COCC(C)NS(=O)(=O)c1ccc(N2CCCCS2(=O)=O)cc1 (stereo not given),-11.3%
17,Cc1ccc(Nc2c(-c3ccc(C)cc3)nc3cnccn23)cc1,31.2%
18,COc1ccccc1-n1c(-c2ccc(C)cc2)cn2c3c(=O)n(C)c(=O)n(C)c3nc12,-0.712%
19,Cc1cccc(N2CCN(C(=O)c3cccc(S(=O)(=O)N4CCc5ccccc5C4)c3)CC2C)c1 (stereo not given),-62.2% (active)
20,CCc1nc2onc(C)c2c(=O)n1CC(=O)O,9.29%
21,CCOC(=O)CN1C(C(=O)c2ccccc2)=C(OC(=O)C(C)(C)C)c2ccccc2S1(=O)=O,-14%
22,CCC1=Nc2cc(C(=O)NCC(C)c3ccccc3)ccc2Sc2ccc(C)cc21 (stereo not given),-7.44%
23,CN(C)C(CNC(=O)c1cccc(S(=O)(=O)N2CCc3ccccc3C2)c1)c1ccccc1 (stereo not given),6.73%

row,Structure (SMILES),"activity change, negative = inhibition"
1,FC(F)(F)c1nnc2c3ccccc3c(Cl)nn12,-86.4% (active)
2,COc1cccc(C(=O)N2CCC(n3nccc3NC(=O)C3CCOC3)CC2)c1 (stereo not given),-18.9%
3,Cc1cccc2nc(-c3ccc(Cl)s3)c(Nc3ccc4c(c3)OCCO4)n12,19.5%
4,CCOC(=O)Nc1ccc2c(c1)N(C(=O)CCCl)c1ccccc1[S@]2=O,-102% (active)
5,CCN(CC)c1ccc(NC(=O)CN2CCN(c3ccccn3)CC2)cc1,28.5%
6,COc1ccc2c(Sc3ccc(C)cc3)c(C(=O)NC(C)c3ccccc3)[nH]c2c1 (stereo not given),-4.72%
7,O=C(c1cccs1)c1cn(CCOc2ccc(Cl)cc2)c2ccccc12,-4.55%
8,Cc1cccc(N2CCN(c3ccc(C(=O)O)cc3NC(=O)c3ccccc3F)CC2C)c1 (stereo not given),-4.85%
9,Cc1cc(=O)oc(C)c1C(=O)Nc1cnc2ccccc2c1,38.4%
10,CCCCn1c(N)c(N(CC)C(=O)/C=C/c2ccco2)c(=O)[nH]c1=O,14.2%
11,CC(CC(=O)Nc1ccccc1)n1ccnc1 (stereo not given),39%
12,COc1cccc(Cn2c(SCc3ccc(C(=O)N4CCC(C)CC4)cc3)nc3ccncc32)c1,-13.1%
13,O=C(CSc1nccn1Cc1ccc(F)cc1)NCc1ccccc1,-14.9%
14,CCc1ccccc1NC(=O)Cn1c(=O)n(CC2CCC(C(=O)NCCc3ccccc3)CC2)c(=O)c2ccccc21 (stereo not given),17.8%
15,COc1ccc(NC(=O)C2(C)Cc3c(-c4cccc(NC(C)=O)c4)ccnc3O2)cc1OC (stereo not given),16%
16,COc1ccccc1N1CCN(c2ncnc3onc(-c4ccc(F)cc4)c23)CC1,-11.8%
17,COc1ccc(OC)c(NC(=O)CSC2=Nc3ccccc3C3=NC(CC(=O)NCc4ccc(F)cc4)C(=O)N23)c1 (stereo not given),-67.3% (active)
18,CCOC(=O)c1c(-c2ccc(C)cc2C)csc1NC(=O)CSc1nnnn1C,-95.4% (active)
19,COc1cccc(NC(=O)Cn2c(=O)cc(C)c3c(C)nn(-c4cccc(F)c4)c32)c1,2.05%
20,COc1ccc(Cn2c(C(=O)O)c(CNCc3cccc(OC)c3)c3ccc(C)cc32)cc1,-106% (active)
21,Cc1ccc(C)c(OCC(=O)Nc2sc3c(c2C#N)CCCC3)c1C,-17.4%
